VP16 counter – VP16 counterscreen qHTS for inhibitors of ROR gamma transcriptional activity. Drosophila S2 Gal4-VP16 UAS-luciferase, luminescence, 20 h. 310,000 compounds, 3.5% hits. Potency, µM (top dose mostly 53.6 µM), usual class: inhibitors;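 also: Gal4-VP16 expression switched on by copper sulfate through the metallothionein promoter; nearly all actives have a fitted effect of over 50% in size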
MCF10A rerep – A quantitative high throughput screen for small molecules that induce DNA re-replication in MCF 10a normal breast cells. 350,000 compounds, 2.9% hits. MCF 10A DNA re-replication, Hoechst nuclear intensity, 48 h. Potency, µM (titrated, usually from 46.1 µM), actives largely listed as activators. AID 624296, 2012; also: nearly all actives have a fitted effect of over 50% in size
RORgamma inh – qHTS for inhibitors of ROR gamma transcriptional activity. 310,000 compounds, 5.4% hits. Potency, µM (titrated, usually from 53.6 µM), hits mostly inhibitors. Drosophila S2 Gal4-RORgamma UAS-luciferase reporter, 20 h. Nuclear receptor ROR-gamma (Mus musculus), P51450; also: nearly all actives have a fitted effect of over 60% in size
Target sequence (P51450 whole entry, looked up, the tested form may be a part): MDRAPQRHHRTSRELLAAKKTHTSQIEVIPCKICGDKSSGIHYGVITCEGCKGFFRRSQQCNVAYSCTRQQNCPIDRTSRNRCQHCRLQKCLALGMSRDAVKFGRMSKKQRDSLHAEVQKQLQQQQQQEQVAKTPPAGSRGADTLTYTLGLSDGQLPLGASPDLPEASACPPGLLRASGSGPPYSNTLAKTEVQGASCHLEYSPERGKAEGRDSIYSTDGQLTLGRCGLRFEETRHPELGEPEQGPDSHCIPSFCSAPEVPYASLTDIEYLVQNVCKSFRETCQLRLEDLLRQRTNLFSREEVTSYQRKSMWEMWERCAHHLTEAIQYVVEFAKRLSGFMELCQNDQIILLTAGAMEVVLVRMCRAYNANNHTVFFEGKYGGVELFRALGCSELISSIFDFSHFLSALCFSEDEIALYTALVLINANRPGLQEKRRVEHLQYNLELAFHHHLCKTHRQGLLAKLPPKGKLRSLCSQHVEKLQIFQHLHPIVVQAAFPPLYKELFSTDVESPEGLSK
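Drosophila S2 cells stably expressing Gal4-DBD/mouse RORγ fusion under metallothionein promoter plus UAS-luciferase; compound 1 h, then 700 uM CuSO4 induction for 20 h at ambient temperature; inhibition read as reduced luminescence.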
SW480 rerep – A quantitative high throughput screen for small molecules that induce DNA re-replication in SW480 colon adenocarcinoma cells; SW480 DNA re-replication, Hoechst DNA content imaging, 48 h; Potency, µM (series often up to 46.1 µM), hits mostly activators; 340,000 compounds, 1.8% hits; AID 624297, 2012; also: nearly all actives have a fitted effect of over 55% in size
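Image-based read-out: total Hoechst fluorescence of nuclei (405 nm excitation, 500-530 nm emission), with hits raising the fraction of high-intensity nuclei. SW480 colon cells incubated 48 hr with compounds at 37 C.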
ELG1 repair inh – qHTS screen for small molecules that inhibit ELG1-dependent DNA repair in human embryonic kidney (HEK293T) cells expressing luciferase-tagged ELG1; Potency, µM (doses to about 46.1 µM), most hits filed as inhibitors; HEK293T ELG1-luciferase reporter, luminescence, 16 h; DNA damage induced by 5-fluorouridine; 330,000 compounds, 2.3% hits; AID 504467, 2011; also: nearly all actives have a fitted effect of over 55% in size
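Quantitative HTS, concentration-response format. 2,000 cells/well co-treated with 5-fluorouridine and compound, 16 hr in 5% CO2 at 37 °C; ONE-Glo luminescence read after 30 min.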
Numbers stand for hits; [ ] = remark or other dose. Rows were chosen to be rich in hits. Some 10% of all compounds tested hit in one or more screens of this group. Calls follow the shape of the dose curve; as a rule, active = well fitted curve in the direction sought with a large enough effect; inconclusive = small, poorly fitted or top-dose-only effect, or another doubt; inactive = no such curve, though single readings can be large; an effect the other way counts as inactive or inconclusive.

What do the screens show for `CCCCCCCC(=O)N/N=C/c1ccc(Br)cc1`?
VP16 counter: inactive; MCF10A rerep: 7.3µM; RORgamma inh: inactive; SW480 rerep: inactive; ELG1 repair inh: inactive

What do the screens show for `COc1ccc(NC(=O)c2cc3ccccc3cc2OC)cc1`?
VP16 counter: inactive; MCF10A rerep: inactive; RORgamma inh: inconclusive; SW480 rerep: inactive; ELG1 repair inh: inconclusive

Results for CCN1CCN(c2cc(C)c3cc(NC(=S)N(CC)CC)ccc3n2)CC1 ?
VP16 counter: inactive; MCF10A rerep: inconclusive; RORgamma inh: inactive; SW480 rerep: inconclusive; ELG1 repair inh: inactive

How did O=c1c2cc(Cl)ccc2[nH]c(=S)n1Cc1cccs1 do in these assays?
VP16 counter: 4.47µM; MCF10A rerep: inconclusive; RORgamma inh: 2µM; SW480 rerep: inactive; ELG1 repair inh: inactive

How did O=C1c2cccc(OCC(=O)N3CCCc4ccccc43)c2CCN1Cc1cccnc1 do in these assays?
VP16 counter: inconclusive; MCF10A rerep: inactive; RORgamma inh: inconclusive; SW480 rerep: inactive; ELG1 repair inh: 7.3µM

What do the screens show for `COc1cccc(CN(C(=O)Cc2c[nH]c3ccccc23)C(C(=O)NC2CCCCC2)c2ccc(C)o2)c1` (centres undefined)?
VP16 counter: inactive; MCF10A rerep: inactive; RORgamma inh: inactive; SW480 rerep: inconclusive; ELG1 repair inh: 18.4µM

How did Cc1ccsc1C(=O)N(C)C1CCS(=O)(=O)C1 (centres undefined) do in these assays?
MCF10A rerep: inactive; SW480 rerep: inconclusive; ELG1 repair inh: inconclusive

Results for Nc1nn(-c2ccccc2)c(N)c1N=Nc1cccc(F)c1 ?
VP16 counter: inactive; MCF10A rerep: 3.7µM; RORgamma inh: inactive; SW480 rerep: 5.8µM; ELG1 repair inh: inconclusive

What do the screens show for `COc1cc(NCc2ccccc2O)c2ncccc2c1`?
VP16 counter: inactive; MCF10A rerep: 20.6µM; RORgamma inh: inactive; SW480 rerep: inactive; ELG1 repair inh: inactive

What do the screens show for `CC(Oc1ccccc1F)c1nnc(SCC(=O)c2c(N)n(C3CC3)c(=O)[nH]c2=O)o1` (centres undefined)?
MCF10A rerep: inactive; SW480 rerep: inactive; ELG1 repair inh: inactive

What do the screens show for `C/C(=N\NC(=O)CSc1nc2ccccc2o1)c1cccc(O)c1`?
VP16 counter: inactive; MCF10A rerep: inactive; RORgamma inh: inactive; SW480 rerep: inactive; ELG1 repair inh: inactive

What do the screens show for `COc1cccc(CC(=O)Nc2ccccc2N2CCCC2)c1`?
VP16 counter: inactive; MCF10A rerep: inactive; RORgamma inh: inactive; SW480 rerep: inactive; ELG1 repair inh: inactive

How did COc1ccc(C(=O)OCC(=O)NC2CCCCCC2)c(OC)c1 do in these assays?
MCF10A rerep: inactive; SW480 rerep: inactive; ELG1 repair inh: inactive

Results for O=c1c2ccccc2nnn1CSc1nc2ccccc2c(=O)n1Cc1ccco1 ?
VP16 counter: inconclusive; MCF10A rerep: inconclusive; RORgamma inh: 2.51µM; SW480 rerep: inactive; ELG1 repair inh: inactive

Results for CN1CCN(C(=O)COCc2cc(-c3ccc4c(c3)OCO4)on2)CC1 ?
VP16 counter: inactive; MCF10A rerep: inactive; RORgamma inh: inactive; SW480 rerep: inactive; ELG1 repair inh: inconclusive

Results for COc1ccc(CN2CCN(C(=O)c3cccc4ccccc34)CC2)cc1Br ?
VP16 counter: inconclusive; MCF10A rerep: inactive; RORgamma inh: inactive; SW480 rerep: inactive; ELG1 repair inh: inconclusive

Results for FC(F)(F)c1ccc(Cl)c(NC(=S)N/N=C/c2ccccc2Cl)c1 ?
VP16 counter: inconclusive; MCF10A rerep: inactive; RORgamma inh: 2.2µM; SW480 rerep: inactive; ELG1 repair inh: inactive

Results for N#CC1=C(c2ccccc2)/C(=C/c2ccccc2)OC1=O ?
VP16 counter: 2.2µM; MCF10A rerep: 6.5µM; RORgamma inh: 3.5µM; SW480 rerep: inconclusive; ELG1 repair inh: inconclusive

What do the screens show for `COc1cc(CCC(=O)Nc2ccc(Cl)c(C(F)(F)F)c2)cc(OC)c1OC`?
VP16 counter: inactive; MCF10A rerep: inactive; RORgamma inh: inactive; SW480 rerep: inactive; ELG1 repair inh: inconclusive

What do the screens show for `CCn1cc([N+](=O)[O-])c(C(=O)Nc2ccn(Cc3ccccc3)n2)n1`?
VP16 counter: inactive; MCF10A rerep: inactive; RORgamma inh: inactive; SW480 rerep: inactive; ELG1 repair inh: inactive

Results for CCOC(=O)c1cnc2ccccc2c1NCCO ?
VP16 counter: inactive; MCF10A rerep: inactive; RORgamma inh: inactive; SW480 rerep: inactive; ELG1 repair inh: inactive

How did Cc1cc(C(=O)NC2CCCc3c2cnn3-c2ccc(C)c(C)c2)n(C)n1 (centres undefined) do in these assays?
VP16 counter: 0.0079µM; MCF10A rerep: inactive; RORgamma inh: inconclusive; SW480 rerep: inactive; ELG1 repair inh: inactive

How did COc1cccc(Cn2c(=S)[nH]c3ccc(N4CCOCC4)cc3c2=O)c1 do in these assays?
VP16 counter: 6.31µM; MCF10A rerep: inconclusive; RORgamma inh: 2.82µM; SW480 rerep: inconclusive; ELG1 repair inh: inactive

Results for CC(C)CNC(=S)NC(=O)c1csc([N+](=O)[O-])c1 ?
VP16 counter: inconclusive; MCF10A rerep: inactive; RORgamma inh: inconclusive; SW480 rerep: inactive; ELG1 repair inh: inactive

How did O=C(c1ccccc1)N(Cc1nc2ccccc2c(=O)[nH]1)C1CCCCC1 do in these assays?
VP16 counter: inactive; MCF10A rerep: inactive; RORgamma inh: inconclusive; SW480 rerep: inactive; ELG1 repair inh: inactive

How did Cc1onc(-c2ccccc2)c1C(=O)Nc1cc(C(F)(F)F)ccc1N1CCOCC1 do in these assays?
VP16 counter: inactive; MCF10A rerep: 5µM; RORgamma inh: inactive; SW480 rerep: 11µM; ELG1 repair inh: inconclusive

What do the screens show for `CCC(C)Nc1nc(SC(C(C)=O)C(C)=O)nc(N(C)C)n1` (centres undefined)?
VP16 counter: inconclusive; MCF10A rerep: inactive; RORgamma inh: 12.6µM; SW480 rerep: inactive; ELG1 repair inh: inactive

How did Cc1noc(C)c1CSc1nc2ccccc2nc1NS(=O)(=O)c1ccc(Cl)cc1 do in these assays?
VP16 counter: inactive; MCF10A rerep: 2.59µM; RORgamma inh: inconclusive; SW480 rerep: inactive; ELG1 repair inh: 13µM

Results for COc1cccc(CN(C)S(=O)(=O)c2cccs2)c1 ?
VP16 counter: inactive; MCF10A rerep: inactive; RORgamma inh: inactive; SW480 rerep: inactive; ELG1 repair inh: inactive

How did O=C1C2C3C=CC(CC3)C2C(=O)N1c1ccccc1[N+](=O)[O-] (centres undefined) do in these assays?
VP16 counter: inactive; MCF10A rerep: inactive; RORgamma inh: inactive; SW480 rerep: inconclusive; ELG1 repair inh: inactive

What do the screens show for `CCCN1CCC(NC(=O)C2CC=CCC2C(=O)O)CC1` (centres undefined)?
VP16 counter: inactive; MCF10A rerep: inactive; RORgamma inh: inactive; SW480 rerep: inactive; ELG1 repair inh: inactive

What do the screens show for `Cc1cccc(CC2CC(=O)N(c3nc4ccccc4s3)C2=O)c1` (centres undefined)?
VP16 counter: inactive; MCF10A rerep: inactive; RORgamma inh: inactive; SW480 rerep: inactive; ELG1 repair inh: inactive

What do the screens show for `O=C(c1ccc(-c2ccccc2)cc1)C1CCCN(Cc2ccncc2)C1` (centres undefined)?
VP16 counter: inactive; MCF10A rerep: inconclusive; RORgamma inh: 11µM; SW480 rerep: inactive; ELG1 repair inh: inconclusive

High-throughput results as filed in PubChem.
